Results on 40 compounds are retold here after PubChem BioAssay (EPA / NIEHS).

Records with an inconclusive call do not appear. Active and inactive are the calls of the source. How the source made its calls: active means hit-call score of the fitted dose curve at least 0.9, where 1 is the maximum; inconclusive means response in the unintended direction; inactive means score below 0.9.

This assay is described as follows: ATG_M_06_TRANS: Attagene TRANS-FACTORIAL HepG2 Assay for M06 Transcription Factor (Internal Marker) (AID 2282983). To be noted: HepG2 Attagene TRANS M06 internal marker reporter. The procedure: ATG_TRANS is a cell-based, multiplexed-readout assay that uses HepG2, a human liver cell line, with measurements taken at 24 hours after chemical dosing in a 24-well plate.ATG_M_06_TRANS is one of 30 assay component(s) measured or calculated from the ATG_TRANS assay. It is designed to make measurements of mRNA induction, a form of inducible reporter, as detected with fluorescence intensity signals by Reverse transcription polymerase chain reaction (RT-PCR) and Capillary electrophoresis technology.Data from the assay component ATG_M_06_TRANS was analyzed into 1 assay endpoint. This assay endpoint, ATG_M_06_TRANS, was analyzed in the positive analysis fitting direction relative to DMSO as the negative control and baseline of activity. Using a type of inducible reporter, measures of mRNA for gain-of-signal activity can be used to understand the background control at the transcription factor-level as they relate to the gene . Furthermore, this assay endpoint can be referred to as a secondary readout, because this assay has produced multiple assay endpoints where this one serves a background control function. To generalize the intended target to other relatable targets, this assay endpoint is annotated to the background measurement intended target family, where the subfamily is internal marker.
Human liver HepG2 cells are transiently transfected with multiple reporter transcription units (MRTUs) in 6-well plates using FuGene 6 reagent (Roche; 3 ml FuGene/1 mg DNA). The MRTU constructs are regulated by a cis-regulating element (promoter). […] A major difference between the CIS and TRANS system is that in CIS activities of endogenous TFs are measured, whereas the TRANS assay evaluates changes in activities of exogenous, chimeric NR-Gal4 proteins. […] At the end of 24 hour incubation, total RNA was isolated using TriZol reagent (Invitrogen). The isolated RNA is then reverse-transcribed using oligo(dT) primer and Mo-MLV reverse transcriptase (Invitrogen) with DNAse I (Ambion) treatment for 30 min. The one-tenth of the produced cDNA was amplified by PCR using Taq DNA polymerase (Invitrogen) and two reporter sequence-specific primers. The PCR products were fluorescently labeled by primer extension with 6-arboxyfluorescein (6-FAM) 5'-labeled reporter sequence-specific primer (2 min at 95 C, 20 s at 68 C and 10 min at 72 C) and these products were digested with 5U of HpaI (New England Biolabs) for 2h at 37 C. The fragments were purified using Qiaquick PCR columns (Qiagen), analyzed on an ABI 3130xL genetic analyzer (Applied Biosystems) with peak positions identified by using a set of X-rhodamine (ROX)-labeled MapMarker1000 molecular weight standards (BioVentures). The raw capillary electrophoresis data was processed using Attagraph software (Attagene).
As to `CCCOC(=O)CC`, the compound was classed as inactive.
The value for `CC(C)N(c1ccccc1)C(C)C` was “inactive”; that for `Nc1ccn([C@H]2CC[C@@H](CO)O2)c(=O)n1` was “inactive”; that for `Cc1ccccc1S` was “inactive”.
The value for `CC(C)COC(=O)c1ccccc1O` was “inactive”.
For the compound `CCCCCCC(C)O` (stereo not given), the compound was classed as inactive.
In the case of `C1CCCNCC1`, the compound was called inactive.
Turning to `C=CC(O)CCCCC` (stereo not given), the call was inactive.
The value for `CCn1cc(C(=O)O)c(=O)c2ccc(C)nc21` was “inactive”; that for `CCOC(=O)CC(C)C` was “inactive”; that for `CCCCC(CC)COCCO` (stereo not given) was “inactive”.
The value for `NS(=O)(=O)c1cc(C(=O)O)c(NCc2ccco2)cc1Cl` was “inactive”; that for `C=C(C)CCCC(C)CCO` (stereo not given) was “inactive”; that for `CCCCCCCCOC(=O)c1ccc(O)cc1` was “inactive”.
The value for `CC(C)(O)CCc1ccccc1` was “inactive”; that for `CC(C)COC(=O)c1ccccc1` was “inactive”.
On to `CC(O)CNCC(C)O` (stereo not given), for which the call was inactive.
The value for `CCOC(=O)CCCCCCCCC(=O)OCC` was “inactive”.
The value for `CCCO[Si](OCCC)(OCCC)OCCC` was “inactive”; that for `Cc1cccc(O)c1` was “inactive”.
For `NNC(=O)OCc1ccccc1`, the compound was called inactive.
The value for `Cc1cccc(C)c1` was “inactive”.
Consider `c1ccc(Cc2ccccc2)cc1`, for which the result was inactive.
The value for `ClCCOCCOCCCl` was “inactive”.
Turning to `CC(C)(CO)CO`, the compound was classed as inactive.
The value for `CCCCCCCCCCCCOCCOS(=O)(=O)O` was “inactive”; that for `CC(C)Cc1ccccc1` was “inactive”.
Consider `O=C1OC2(c3ccc(O)cc3Oc3cc(O)ccc32)c2ccccc21`, for which the compound was classed as inactive.
The value for `CCNC(=S)NCC` was “inactive”; that for `CN1CCc2cccc3c2[C@H]1Cc1ccc(O)c(O)c1-3` was “inactive”.
Take `CCCCCCCCSCc1cc(C)c(O)c(CSCCCCCCCC)c1`: the compound was called inactive.
The value for `O=S(=O)(O)c1cc(S(=O)(=O)O)c2c(N=Nc3ccccc3)c(O)ccc2c1` was “inactive”.
The value for `CC/C=C\CCOC(C)OCC` (stereo not given) was “inactive”.
The value for `Cc1cc(O)c2c(c1)C(=O)c1cc(O)cc(O)c1C2=O` was “inactive”; that for `CCCCCCC(O)CCOC(C)=O` (stereo not given) was “inactive”; that for `C1COCO1` was “inactive”.
In the case of `CC/C=C\C#N`, the call was inactive.
Turning to `CCC(C)(C)C1CCC(=O)CC1`, the compound was classed as inactive.
As for `CCC(C)(C)c1cc(O)c(C(C)(C)CC)cc1O`, the compound was classed as inactive.
The value for `NC(=O)c1c(Cl)cccc1Cl` was “inactive”.
